DAX1 inh-1: inhibitors of human orphan nuclear receptor DAX1 (NR0B1); P51843; HEK293 Gal4-DAX1 luciferase reporter, luminescence; inhibition, % at 6.75 µM; 340,000 compounds, 0.99% hits; AID 504766;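 active means inhibition above the mean over all tested compounds plus 3 SD, cut at about 4.2% in these data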;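 further: 0% = DAX1-transfected cells with DMSO and 100% = empty-vector control cells with DMSO; inhibition shows as a rise in luminescence from relieved DAX1 repression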
Target sequence (P51843 207-470 limits assumed): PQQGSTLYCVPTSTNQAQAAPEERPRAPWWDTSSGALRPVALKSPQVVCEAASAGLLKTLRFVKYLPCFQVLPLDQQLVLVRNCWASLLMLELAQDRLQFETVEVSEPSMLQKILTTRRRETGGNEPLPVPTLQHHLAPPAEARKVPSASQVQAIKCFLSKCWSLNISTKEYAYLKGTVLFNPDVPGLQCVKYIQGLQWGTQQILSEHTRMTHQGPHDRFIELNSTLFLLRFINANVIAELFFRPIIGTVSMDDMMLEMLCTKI
ssDAF12 agonist: S. stercoralis DAF-12 activation, primary screen | 370,000 compounds, 1% hits | HEK293 ssDAF-12/GRIP1 lit1-tk-luc reporter, luminescence; % of 3 µM dafachronic acid response | activation, % at 6.8 µM;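 active means activation above the mean over all tested compounds plus 3 SD, cut at about 0.9% in these data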;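 further: 0% = DMSO-only wells and 100% = 3 µM delta7-dafachronic acid wells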
hcDAF12 agonist: H. contortus DAF-12 activation, primary screen | AID 652067 | 370,000 compounds, 1.4% hits | activation, % at 6.8 µM | HEK293 hcDAF-12 lit1-tk-luc reporter, luminescence; 0% DMSO, 100% Δ7-dafachronic acid;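 active means activation above the mean of all tested compounds plus 3 SD, cut at about 5.5% in these data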;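 further: 100% = response to 3 µM Δ7-dafachronic acid high control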
hgDAF12 agonist: agonists of H. glycines DAF-12 nuclear receptor | HEK293 GAL4-hgDAF12 UAS-luciferase reporter, agonist luminescence; normalized to butyrate control | activation, % at 6.8 µM | 370,000 compounds, 1.8% hits;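 active means activation above a cutoff set at the mean of all screened compounds plus 3 SD, cut at about 10% in these data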;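 further: 0% = DMSO wells and 100% = sodium butyrate wells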
SMARCA2 activ: activators of SMARCA2 function. activation, % at 9.1 µM. 370,000 compounds, 1% hits. AID 652017. MG213 cells, MMTV-luciferase reporter, dexamethasone, overnight; in the data active means activation above about 7.8%;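 further: 0% = vehicle wells and 100% = reference activator wells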
DAX1 inh-2: inhibitors of DAX1 repression of SF-1 activated StAR promoter; HEK293T StAR-luciferase reporter, SF-1/DAX-1 repression relief; inhibition, % at 6.8 µM; 370,000 compounds, 1.1% hits; AID 652010;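 active means inhibition above the mean over all tested compounds plus 3 SD, cut at about 3.6% in these data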;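 further: 0% = DAX-1 cells with DMSO and 100% = cells lacking DAX-1 with DMSO; higher inhibition means more luminescence from relief of DAX-1 repression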
LXRb hcDAF ctr: LXR-beta agonism as hcDAF-12 counter-screen; 3,400 tested, under 10 active; HEK293 Gal4-LXR tk-luc reporter, luminescence, 24 h; normalized: DMSO 0%, positive control 100%; activation, % at 6.8 µM; shares compounds with hcDAF12 agonist;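 active means mean percent activation of the reporter above a cutoff set as the average over tested compounds plus their standard deviation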
hcDAF12 ag: hcDAF-12 agonism, confirmation assay. AID 743032. HEK293 hcDAF-12 lit1-tk-luc reporter, luminescence; % of Δ7-dafachronic acid response. shares compounds with hcDAF12 agonist. 3,400 compounds, 61% hits. activation, % at 6.8 µM;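 active means mean activation across triplicate tests above the threshold derived from the earlier primary screen, cut at about 5.5% in these data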;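 further: 0% = DMSO only wells and 100% = 3 µM Δ7-dafachronic acid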
* hit, by the source's call; . = not tested or not shown. Sampled rows, rich in hits. Any-hit rate of the full collection: about 4.8%.

SMILES	DAX1 inh-1	ssDAF12 agonist	hcDAF12 agonist	hgDAF12 agonist	SMARCA2 activ	DAX1 inh-2	LXRb hcDAF ctr	hcDAF12 ag
O=C(Nc1ccccc1Cl)c1ccc(-c2ccccn2)s1	5.0*	0	8.7*	11*	1	2	1	3
O=C(NC1CCCCC1)c1ccc2c(c1)OCO2	0	0	8.3*	8	7	1	0	4
Cc1ccc(Nc2ncccc2C(=O)NCc2cccs2)c(C)c1	-1	0	1	-3	-1	0	.	.
CCCCN(C)CCCNC(=O)c1cc(Nc2ccc(OC)c(OC)c2)nc2ccccc12	0	0	7.8*	1	2	1	0	1
COC(=O)CNC(=O)c1ccccc1C	2	0	-1	2	-1	0	.	.
COC(=O)c1cc(-c2ccc(C(C)(C)C)cc2)c(=O)n2c1CCC2	.	-1	7.1*	-1	-1	1	0	1
COc1ccc(N=C2C(=Nc3ccc(OC)cc3)N(c3ccc(OC)cc3)C(=S)N2c2ccccc2)cc1	2	0	4	9	4	2	.	.
O=C(CSc1ccccn1)Nc1ccc2c(c1)C(=O)c1ccccc1C2=O	0	0	6.8*	9	4	-1	1	5
CC(=O)Nc1cccc(N/C=C(\C=O)c2nc3ccccc3o2)c1	2	1.0*	9.6*	7	2	1	0	9.4*
CN1CCN(c2ccc(-c3ccc4ccccc4n3)cc2)CC1	-5	-4	-8	-18	-11	-4	.	.
Cc1ccc(Nc2nc(-c3cccnc3)cs2)cc1C	4.3*	3.8*	20*	19*	2	3	2	19*
C[C@@H]1COc2cc(Br)ccc2S(=O)(=O)N1Cc1cn(CCC2OCCCO2)nn1	.	-2	-2	-4	-1	0	.	.
N/C(=N\OC(=O)Cc1ccc(Cl)cc1)c1ccccn1	1	-1	3	9	5	0	.	.
C/C(=N\Nc1nc(C(C)(C)C)cs1)c1ccccc1	6.6*	2.2*	7.0*	13*	5	1	1	8.6*
N/C(=N\OC(=O)c1ccc(Cl)cc1[N+](=O)[O-])c1cccnc1	2	0	7.0*	8	5	1	0	6.4*
CC(=O)c1cnc2cc(-c3ccccc3)nn2c1C	1	0	1	5	2	2	.	.
C[C@@H]1CN([C@@H](C)CO)C(=O)CCCn2nncc2CO[C@H]1CN(C)C(=O)c1ccccc1	2	-1	1	-1	1	0	.	.
CC(C)c1ccc(-c2cc(C(=O)NN3CCN(C)CC3)c3ccccc3n2)cc1	-2	1	7.3*	9	1	2	0	6.0*
COc1ccc(Nc2nc(-c3c[nH]c4ccccc34)cs2)cc1	-1	1	11*	6	1	1	0	5
S=C(N/N=C/c1ccc(Cl)cc1)N1CCOCC1	1	0	7.2*	13*	5	2	0	1
O=C1OCC(CO)(CO)N=C1NNc1ccccc1Cl	0	1	9.0*	1	2	1	0	2
Cc1ccc(C(=O)Nc2cc(-c3ccn[nH]3)c(C)n(N)c2=O)cc1	0	0	2	3	-1	0	.	.
Cc1c(C(=O)Nc2cccc(S(=O)(=O)N3CCOCC3)c2)oc2ccc(Br)cc12	1	-1	-1	3	2	0	.	.
CC(=O)c1ccc(OCC(=O)OCC(=O)NCc2ccco2)cc1	1	-1	0	-1	0	1	.	.
Fc1ccccc1N=C1NN=C(c2ccccc2)CS1	1	1.0*	12*	12*	-7	4	2	8.5*
